Experimental data reported in PubChem BioAssay AID1159580 (chemical genetic matrix, 2015).
Screen size: about 5,500 compounds; about 2,000 (36%) were called active. Inconclusive results (about 18%) are left out. Cut-off read from the data, not from the text of the source: active = normalized growth mostly below about 0.91 (no sharp cut-off); inconclusive = no clear call, values can overlap the other calls; inactive = mostly above about 0.92. This is one part of the list.

Assay: chemical genetic growth profiling, strain panel (AID 1159580);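 note: tested at 20 µM; growth read once vehicle control cultures reached saturation at 30 °C; 1 = growth at the plate median or of vehicle wells; lower values mean less growth of the strain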
Details: growth OD

Measured: normalized growth

O=C(NCO)c1cccnc1
inactive: S. cerevisiae deletion strains, locus YJR075W, strain HOC1, hits give low values 0.992 | S. cerevisiae deletion strains, locus YKL009W, strain mrt4, hits give low values 0.984 | S. cerevisiae deletion strains, locus YKL068W, hits give low values 0.974 | S. cerevisiae deletion strains, locus YKL085W, strain MDH1 (second series), hits give low values 1 | S. cerevisiae deletion strains, locus YKL085W, strain MDH1, hits give low values 1 | S. cerevisiae deletion strains, locus YKL160W, strain elf1, hits give low values 1.01 | S. cerevisiae deletion strains, locus YKL190W, strain CNB1, hits give low values 0.997 | S. cerevisiae deletion strains, locus YKR001C, strain vps1, hits give low values 0.99 | S. cerevisiae deletion strains, locus YKR026C, strain gcn3, hits give low values 1.01 | S. cerevisiae deletion strains, locus YKR091W, strain srl3, hits give low values 1 | S. cerevisiae deletion strains, locus YLL001W, strain dnm1, hits give low values 0.992 | S. cerevisiae deletion strains, locus YLL026W, hits give low values 1 | S. cerevisiae deletion strains, locus YLL041C, strain sdh2, hits give low values 1.01 | S. cerevisiae deletion strains, locus YLR027C, strain aat2, hits give low values 1.01 | S. cerevisiae deletion strains, locus YLR039C, strain RIC1, hits give low values 0.939 | S. cerevisiae deletion strains, locus YLR058C, strain SHM2, hits give low values 0.986 | S. cerevisiae deletion strains, locus YLR102C, strain apc9, hits give low values 0.985 | S. cerevisiae deletion strains, locus YLR113W, strain HOG1, hits give low values 0.997 | S. cerevisiae deletion strains, locus YLR221C, strain rsa3, hits give low values 1.01 | S. cerevisiae deletion strains, locus YLR258W, strain gsy2, hits give low values 1.01 | S. cerevisiae deletion strains, locus YLR262C, strain YPT6 (second series), hits give low values 0.995 | S. cerevisiae deletion strains, locus YLR262C, strain YPT6, hits give low values 0.954 | S. cerevisiae deletion strains, locus YLR268W, strain sec22, hits give low values 0.993 | S. cerevisiae deletion strains, locus YLR320W, strain mms22, hits give low values 1 | S. cerevisiae deletion strains, locus YLR330W, strain CHS5, hits give low values 0.981 | S. cerevisiae deletion strains, locus YLR342W, strain FKS1 (second series), hits give low values 1.01 | S. cerevisiae deletion strains, locus YLR342W, strain FKS1, hits give low values 1.01 | S. cerevisiae deletion strains, locus YLR357W, strain rsc2, hits give low values 0.974 | S. cerevisiae deletion strains, locus YLR370C, strain arc18, hits give low values 1.01 | S. cerevisiae deletion strains, locus YLR371W, strain rom2, hits give low values 0.971 | S. cerevisiae deletion strains, locus YLR384C, strain iki3, hits give low values 0.997 | S. cerevisiae deletion strains, locus YLR418C, strain cdc73, hits give low values 1.03 | S. cerevisiae deletion strains, locus YML016C, strain PPZ1, hits give low values 0.998 | S. cerevisiae deletion strains, locus YML032C, strain rad52, hits give low values 0.975 | S. cerevisiae deletion strains, locus YML120C, strain ndi1, hits give low values 1.01 | S. cerevisiae deletion strains, locus YML124C, strain tub3, hits give low values 1 | S. cerevisiae deletion strains, locus YMR058W, strain fet3, hits give low values 1 | S. cerevisiae deletion strains, locus YMR078C, strain ctf18, hits give low values 0.993 | S. cerevisiae deletion strains, locus YMR125W, strain sto1, hits give low values 0.997 | S. cerevisiae deletion strains, locus YMR129W, hits give low values 0.987 | S. cerevisiae deletion strains, locus YMR205C, strain PFK2, hits give low values 0.992 | S. cerevisiae deletion strains, locus YMR223W, strain ubp8, hits give low values 0.988 | S. cerevisiae deletion strains, locus YMR231W, strain pep5, hits give low values 1.01 | S. cerevisiae deletion strains, locus YMR263W, strain SAP30, hits give low values 0.999 | S. cerevisiae deletion strains, locus YMR307W, strain GAS1, hits give low values 1.08 | S. cerevisiae deletion strains, locus YNL067W, strain RPL9B, hits give low values 0.995 | S. cerevisiae deletion strains, locus YNL071W, strain lat1, hits give low values 1.02 | S. cerevisiae deletion strains, locus YNL128W, strain TEP1, hits give low values 0.999 | S. cerevisiae deletion strains, locus YNL153C, strain GIM3, hits give low values 1 | S. cerevisiae deletion strains, locus YNL183C, strain NPR1, hits give low values 0.92 | S. cerevisiae deletion strains, locus YNL209W, strain ssb2, hits give low values 0.999 | S. cerevisiae deletion strains, locus YNL233W, strain BNI4, hits give low values 1.01 | S. cerevisiae deletion strains, locus YNL248C, strain rpa49, hits give low values 1 | S. cerevisiae deletion strains, locus YNL250W, strain rad50, hits give low values 0.983 | S. cerevisiae deletion strains, locus YNL271C, strain bni1, hits give low values 0.978 | S. cerevisiae deletion strains, locus YNL298W, strain CLA4, hits give low values 0.996 | S. cerevisiae deletion strains, locus YNL307C, strain MCK1, hits give low values 0.993 | S. cerevisiae deletion strains, locus YNL322C, strain KRE1 (second series), hits give low values 1.01 | S. cerevisiae deletion strains, locus YNL322C, strain KRE1, hits give low values 0.986 | S. cerevisiae deletion strains, locus YNR049C, strain mso1, hits give low values 1.01 | S. cerevisiae deletion strains, locus YNR052C, strain pop2, hits give low values 0.984 | S. cerevisiae deletion strains, locus YOL006C, strain TOP1, hits give low values 0.997 | S. cerevisiae deletion strains, locus YOL012C, strain htz1 0.887 | S. cerevisiae deletion strains, locus YOL147C, strain pex11, hits give low values 0.988 | S. cerevisiae deletion strains, locus YOR001W, strain rrp6, hits give low values 0.999 | S. cerevisiae deletion strains, locus YOR061W, strain CKA2, hits give low values 0.991 | S. cerevisiae deletion strains, locus YOR069W, strain VPS5, hits give low values 0.989 | S. cerevisiae deletion strains, locus YOR070C, strain gyp1, hits give low values 1 | S. cerevisiae deletion strains, locus YOR080W, strain dia2, hits give low values 1 | S. cerevisiae deletion strains, locus YOR083W, strain WHI5, hits give low values 1 | S. cerevisiae deletion strains, locus YOR106W, strain vam3, hits give low values 1.02 | S. cerevisiae deletion strains, locus YOR136W, strain idh2, hits give low values 0.982 | S. cerevisiae deletion strains, locus YOR144C, strain elg1, hits give low values 0.978 | S. cerevisiae deletion strains, locus YOR184W, strain ser1, hits give low values 0.959 | S. cerevisiae deletion strains, locus YOR231W, strain MKK1, hits give low values 0.98 | S. cerevisiae deletion strains, locus YOR265W, strain rbl2, hits give low values 1.01 | S. cerevisiae deletion strains, locus YOR270C, strain vph1, hits give low values 1.02 | S. cerevisiae deletion strains, locus YOR290C, strain snf2, hits give low values 0.943 | S. cerevisiae deletion strains, locus YOR316C, strain cot1, hits give low values 0.997 | S. cerevisiae deletion strains, locus YPL051W, strain arl3, hits give low values 1 | S. cerevisiae deletion strains, locus YPL055C, strain LGE1, hits give low values 1.02 | S. cerevisiae deletion strains, locus YPL078C, strain atp4, hits give low values 1.01 | S. cerevisiae deletion strains, locus YPL106C, strain sse1, hits give low values 0.998 | S. cerevisiae deletion strains, locus YPL240C, strain hsp82, hits give low values 1.02 | S. cerevisiae deletion strains, locus YPL241C, strain CIN2, hits give low values 0.958 | S. cerevisiae deletion strains, locus YPL256C, strain CLN2, hits give low values 0.985 | S. cerevisiae deletion strains, locus YPR119W, strain clb2, hits give low values 0.986 | S. cerevisiae deletion strains, locus YPR141C, strain kar3, hits give low values 0.992 | S. cerevisiae deletion strains, locus YPR163C, strain tif3, hits give low values 0.989 | S. cerevisiae deletion strains, locus YPR167C, strain met16, hits give low values 1 | S. cerevisiae deletion strains, strain wtn01, hits give low values 0.996 | S. cerevisiae strains, strain wild type, hits give low values 0.986
